Results on 12 molecules are retold here after PubChem BioAssay (NCATS).

Experiment [1] is described as follows: qHTS profiling of the MIPE4 collection as inhibitors of Plasmodium falciparum (3D7) proliferation (AID 743344). The note with it: P. falciparum 3D7 in erythrocytes, SYBR Green DNA fluorescence, 72 h; at 28.5 µM unless noted. The method in brief:
(§1)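 Parasite DNA was quantified by SYBR Green I fluorescence (ex 485, em 535 nm) after overnight lysis in saponin/Triton buffer at room temperature. Cultures at 0.3% parasitemia and 2.5% hematocrit were first exposed to compound for 72 h at 37 C; signals were normalised to artemisinin (0.29 uM) and vehicle wells.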

Experiment [2] can be described thus: qHTS profiling of the MIPE4 collection as inhibitors of Plasmodium falciparum (DD2) proliferation (AID 743345). The note with it: P. falciparum Dd2 in erythrocytes, SYBR Green DNA, 72 h; at 28.5 µM unless noted. The method in brief:
as §1
(In general: In qHTS, concentration-response curves come from the screen itself.)

Experiment [3] is described as follows: qHTS profiling of the MIPE4 collection as inhibitors of Plasmodium falciparum (HB3) proliferation (AID 743347).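 Note: plate controls were DMSO vehicle wells for no effect and artemisinin wells for full effect.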 The note with it: P. falciparum HB3 in erythrocytes, SYBR Green DNA, 72 h; at 28.5 µM unless noted. Put shortly: as §1
The nature of experiment [4]: High-throughput drug toxicity screening in the BPDCN cell line Gen2.2 (AID 1224824).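 Note: cells exposed to compounds for 48 h before reading.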 As to conditions: Gen2.2 BPDCN cells; at 45.8 µM (top of the series) unless noted. The method in brief: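 Readout is ATP luminescence from Gen2.2 cells after two days of drug exposure in serum-containing medium at 37 °C. Values express percent activity, with vehicle defining full signal and 9.2 uM bortezomib defining zero.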

Experiment [5] in a line: High-throughput drug toxicity screening in the BPDCN cell line Cal-1 (AID 1224825). The note with it: Cal-1 BPDCN cell viability, qHTS; at 45.8 µM (top of the series) unless noted. The method in brief: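 CellTiter-Glo luminescence after 48 h compound exposure; percent activity scaled with DMSO as 100% and bortezomib (9.2 uM final) as 0%. Cal-1 cells seeded at 500/well in RPMI, 10% FBS, no phenol red.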

The nature of experiment [6]: qHTS profiling of the MIPE4 collection as inhibitors of Plasmodium falciparum (DD2) proliferation (Rep 2) (AID 743346). As to conditions: P. falciparum Dd2 in erythrocytes, SYBR Green DNA, 72 h; at 28.5 µM unless noted. The method in brief:
as §1

Experiment [7] is described as follows: qHTS profiling for inhibitors of Plasmodium falciparum (3D7) proliferation (AID 743322).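 Note: infected erythrocytes exposed to compound for 72 h before lysis; 100% = DMSO vehicle wells and 0% = 0.29 µM artemisinin.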 The note with it: P. falciparum 3D7 proliferation; at 28.7 µM (top of the series). Put shortly:
as §1

Experiment [8] in a line: qHTS profiling for inhibitors of Plasmodium falciparum (DD2) proliferation (AID 743323). As to conditions: lower = more inhibition; at 28.7 µM (top of the series). The method in brief: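 Parasite proliferation measured via DNA-dye fluorescence, as uninfected erythrocytes lack DNA. Cultures at 0.3% parasitemia and 2.5% hematocrit incubated 72 h with compound; signal scaled between vehicle and 0.29 uM artemisinin wells.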

The nature of experiment [9]: qHTS profiling for inhibitors of Plasmodium falciparum (HB3) proliferation (AID 743324).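 Note: 100% = DMSO vehicle wells and 0% = artemisinin-treated control wells.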 The note with it: Plasmodium falciparum HB3 blood-stage proliferation; at 28.7 µM (top of the series). Put shortly:
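SYBR Green fluorescence (485 ex/535 em) of lysed cultures, incubated overnight at room temperature in the dark, quantifies parasite DNA. Infected erythrocytes at 0.3% parasitemia and 2.5% hematocrit were exposed 72 h; values normalized to DMSO and 0.29 uM artemisinin controls.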

Structures are written as SMILES.

`Cc1nc(Nc2n[nH]c3c2CN(C(=O)N[C@H](CN(C)C)c2ccccc2)C3(C)C)c2sccc2n1` returned a parasite growth, % of DMSO control in experiment [1] of 4.72%. In experiment [2], the parasite growth remaining, % of DMSO control (lower = more inhibition) was 7.44%. In experiment [3], this molecule returned a growth, % of control of 6.35%. Besides, the cell viability, % of control (lower = more cytotoxic) in experiment [4] was 0.772%. In experiment [5], the viability (% of control) was found to be 1.64%.
On to `Cc1cc(Nc2ncnc3ccc(-c4ccc(CNCCS(C)(=O)=O)o4)cc23)ccc1Oc1ccn2ncnc2c1`, for which, in [1], the parasite growth, % of DMSO control was found to be 5.93%. In experiment [2], the parasite growth remaining, % of DMSO control (lower = more inhibition) is 7.77%. Further, in experiment [6], the parasite growth, % of control (lower = inhibition) came out at 7.94%. This molecule gave a growth, % of control in [3] of 2.65%. The cell viability, % of control (lower = more cytotoxic) in experiment [4] came to 3.66%. Moreover, in experiment [5], the viability (% of control) stood at 0.85%.
Regarding `CN(C)c1nc(Cc2ccc(NC(=O)c3ccc4ccccc4c3)cc2)nc(Cl)c1CC(=O)O`, the parasite growth, % of DMSO control in experiment [1] was 59.8%. Further, the parasite growth remaining, % of DMSO control (lower = more inhibition) in experiment [2] was 87.6%. Further, in experiment [3], the growth, % of control came out at 85.9%. The cell viability, % of control (lower = more cytotoxic) in [4] was determined as 90.6%. The viability (% of control) in experiment [5] was 113%.
As to `O=C(C=Cc1cccc(S(=O)(=O)Nc2ccccc2)c1)NO`, the remaining parasite growth % (stronger effect = lower value) in experiment [7] is 0.201%. Moreover, the activity, percent of control in experiment [8] came out at 0.981%. Further, in [9], the remaining proliferation (% of control), lower = more inhibition came to 0.6%. The molecule also came in with a parasite growth, % of DMSO control in experiment [1] of 4.9% [at 57.5 µM]. The parasite growth remaining, % of DMSO control (lower = more inhibition) in experiment [2] amounted to 6.53% [at 57.5 µM]. Moreover, the parasite growth, % of control (lower = inhibition) in experiment [6] was found to be 18.3% [at 57.5 µM]. Further, the growth, % of control in experiment [3] is 8.45% [at 57.5 µM]. Besides, in experiment [5], the viability (% of control) stood at 3.98% [at 92.2 µM].
Turning to `O=C(Nc1nc2cccc(-c3ccc(CN4CCS(=O)(=O)CC4)cc3)n2n1)C1CC1`, in experiment [1], the parasite growth, % of DMSO control was found to be 64.7%. For the same molecule, the parasite growth remaining, % of DMSO control (lower = more inhibition) in [2] was 97.6%. Further, the parasite growth, % of control (lower = inhibition) in [6] worked out at 62.8%. Moreover, in experiment [3], the growth, % of control is 73.9%. The cell viability, % of control (lower = more cytotoxic) in experiment [4] was determined as 107%. Also, the viability (% of control) in experiment [5] came to 9.42%.
In the case of `C[C@@H](Oc1cc(-n2cnc3ccc(CN4CCN(C)CC4)cc32)sc1C(N)=O)c1ccccc1C(F)(F)F`, the remaining parasite growth % (stronger effect = lower value) in experiment [7] was -0.0099%. Further, the activity, percent of control in experiment [8] was determined as 3.25%. In [9], the remaining proliferation (% of control), lower = more inhibition was determined as 1.38%. This molecule also gave a parasite growth, % of DMSO control in [1] of 6.16%. For the same molecule, the parasite growth remaining, % of DMSO control (lower = more inhibition) in experiment [2] came to 7.2%. Besides, the parasite growth, % of control (lower = inhibition) in experiment [6] came out at 13.9%. This molecule yielded a growth, % of control in [3] of 6.6%. In [5], the viability (% of control) came out at 3.46%.
Molecule `CC1COC2(CCN(c3nc(=O)c4cc(C(F)(F)F)cc([N+](=O)[O-])c4s3)CC2)O1` (centres undefined) displayed a parasite growth, % of DMSO control in experiment [1] of 20.5%. Also, in [2], the parasite growth remaining, % of DMSO control (lower = more inhibition) is 70%. In experiment [3], the growth, % of control amounted to 29.9%. For the same molecule, the cell viability, % of control (lower = more cytotoxic) in [4] was 104%. The viability (% of control) in experiment [5] is 110%.
`Nc1ccc(S(=O)(=O)Nc2ncccn2)cc1` gave a parasite growth, % of DMSO control in [1] of 92.1%. Further, the parasite growth remaining, % of DMSO control (lower = more inhibition) in experiment [2] turned out to be 105%. Moreover, the parasite growth, % of control (lower = inhibition) in experiment [6] amounted to 69.1%. In experiment [3], this molecule came in with a growth, % of control of 63.8%. The cell viability, % of control (lower = more cytotoxic) in experiment [4] came out at 115%. Also, the viability (% of control) in experiment [5] is 103%.
`CN1CCN(c2ccc3nc(-c4c(N)c5c(F)cccc5[nH]c4=O)[nH]c3c2)CC1`: the remaining parasite growth % (stronger effect = lower value) in [7] is -2.13%. In addition, the activity, percent of control in experiment [8] was -0.739%. Moreover, the remaining proliferation (% of control), lower = more inhibition in [9] is -3.26%. The molecule further gave a parasite growth, % of DMSO control in experiment [1] of 3.66%. Further, the parasite growth remaining, % of DMSO control (lower = more inhibition) in [2] turned out to be 6.04%. Also, the parasite growth, % of control (lower = inhibition) in experiment [6] was 7.17%. In addition, the growth, % of control in [3] is 2.91%. The viability (% of control) in [5] was 3.34%.
`CC(O)C1C(=O)N2C(C(=O)O)=C(SC3CNC(C(=O)N(C)C)C3)C(C)C12` (centres undefined): the parasite growth, % of DMSO control in [1] stood at 87.4%. Further, the parasite growth remaining, % of DMSO control (lower = more inhibition) in experiment [2] stood at 93.4%. The parasite growth, % of control (lower = inhibition) in experiment [6] amounted to 82.6%. This molecule returned a growth, % of control in experiment [3] of 75.4%. The cell viability, % of control (lower = more cytotoxic) in [4] was determined as 120%. In experiment [5], the viability (% of control) came to 98.9%.
In the case of `O=c1c2ccccc2nc2n1CCc1c-2[nH]c2ccccc12`, the parasite growth, % of DMSO control in [1] stood at 85.9%. In addition, the parasite growth remaining, % of DMSO control (lower = more inhibition) in experiment [2] was determined as 88.1%. Moreover, the parasite growth, % of control (lower = inhibition) in [6] came out at 167%. In addition, the growth, % of control in [3] turned out to be 85.6%. Also, the cell viability, % of control (lower = more cytotoxic) in experiment [4] was 35%. In addition, the viability (% of control) in [5] stood at 72.9%.
Consider `CCc1c2c(nc3ccc(O)cc13)-c1cc3c(c(=O)n1C2)COC(=O)[C@]3(O)CC`, for which the parasite growth, % of DMSO control in [1] came out at 13.6%. In addition, the parasite growth remaining, % of DMSO control (lower = more inhibition) in [2] turned out to be 12.1%. In experiment [3], this molecule returned a growth, % of control of 11.3%. For the same molecule, the cell viability, % of control (lower = more cytotoxic) in [4] is 6.79%. In experiment [5], the viability (% of control) was found to be 5.47%.
